# Bioassay records (PubChem BioAssay)
# LASV entry inh: blocks Lassa virus binding to or entry into cells; Lassa virus pseudotype entry inhibition, cell reporter; Potency, µM (doses to about 37.9 µM), for inactives: at the highest dose activity change, negative = inhibition, actives largely listed as inhibitors; 1.2% of 300,000 active; AID 540256; calls by dose curve; tested in HEK293 cells; also: potency is read from the fitted curve at half-maximal effect; nearly all actives have a fitted effect of over 50% in size
# FMDV inh: antivirals against foot and mouth disease virus; Potency, µM (doses to about 57.9 µM), for the others: top-dose activity change, negative = inhibition, usual class: inhibitors; FMDV antiviral cell-based qHTS; 1.2% of 410,000 active; calls by dose curve; tested in HEK293T cells; also: read-out not given here; potency is read from the fitted curve at half-maximal effect; nearly all actives have a fitted effect of over 45% in size
# Marburg entry inh: blocks Marburg virus binding to or entry into cells. Marburg virus pseudotyped entry inhibition, cell reporter. Potency, µM (highest dose often 37.8 µM), for the others: at the top dose activity change, negative = inhibition, actives largely listed as inhibitors. 1.8% of 300,000 active. AID 540276; calls by dose curve; tested in HEK293 cells; also: potency is read from the fitted curve at half-maximal effect
# HCMV inh: blocks human cytomegalovirus replication; activity change, negative = inhibition, % at 57.5 µM; HFF cells, HCMV-luciferase reporter, 72 h; hits give low values; 4.5% of 410,000 active; in the data active = activity change below about -60%; inconclusive = no clear call, values can overlap the other calls; inactive = above about -39%
#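 After 16 h attachment at 37C, HFF cells received test compound and HCMV-luciferase (1 PFU/cell); reporter luminescence read 72 h later, data normalized against buffer-only and known inhibitor Salinomycin.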
# HCV inh: blocks hepatitis C virus | Huh7.5.1 HCVcc-Cre infection, luciferase reporter, 44 h | Potency, µM (highest dose often 41.8 µM), for the others: at the highest dose activity change, negative = inhibition, most hits filed as inhibitors | 3.4% of 340,000 active | AID 651820; active = well fitted inhibition curve with a large enough effect; inconclusive = small, poorly fitted or top-dose-only effect, or another doubt; inactive = no such curve, though single readings can be large or run the other way; also: potency is read from the fitted curve at half-maximal effect
#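 Seed cells (1,000/well) for 4 h; treat with compound and infect with HCVcc-Cre, moi about 0.5. Incubate 44 h, then detect luciferase activity.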
# * marks the source's active call; other numbers are inactive results; ? = inconclusive; nt = not tested or not shown; [ ] = dose if it differs, or a comment. An excerpt weighted towards active compounds, which were near 7.9% of everything screened. % is scaled to controls: 0 for no effect and ±100 for the full control effect.
SMILES,LASV entry inh,FMDV inh,Marburg entry inh,HCMV inh,HCV inh
COc1cc2ncn(-c3cc(OC(C)c4ccccc4Cl)c(C(N)=O)s3)c2cc1OC (stereo not given),2.5µM*,nt,nt,nt,nt
CCCC(=O)N1c2ncnn2C2(CCCCC2)[C@@H]2CCCC[C@@H]21,-5%[46.1 µM],-15%,-29%[46.1 µM],-7,nt
Cc1nc2nc(-c3ccc(Cl)cc3)cn2nc1C,?,?,-12%,61,0%
CC(=O)OC1CCC2(C)C(CCC3C4CC=C(C(C)=O)C4(C)OC(=O)CC32)C1 (stereo not given),nt,13µM*,nt,-76*,nt
Cc1ccc(NC(=O)C(=O)NCC(c2cccnc2)N2CCN(C)CC2)cc1C (stereo not given),-17%[46.1 µM],-6%,nt,-23,nt
Cc1sc2c(c1C)c(=O)n(Cc1ccccc1)c(=O)n2CC(=O)Nc1cccc(Cl)c1,-28%[46.1 µM],-15%,-22%[46.1 µM],-26,nt
CCN(CC)c1ccc(/C=N/NC(=O)c2ccco2)cc1,4.5µM*,-37%,7.3µM*,26,?
Cc1cccc(-n2c(/C=C\c3cccc(Br)c3)nc3ccccc3c2=O)c1,12%[46.1 µM],?,nt,-32,nt
COCCC1CCCCN1Cc1nc(N2CCCC2)c2cc(OC)c(OC)cc2n1 (stereo not given),nt,-2%,nt,nt,nt
COc1ccc(C(=O)[C@]2(C)C=C(c3ccc(OC)cc3)[C@H](C)C2)cc1,nt,nt,10%[14.2 µM],nt,nt
CCN(CC)CCCN=C1N[C@@H](c2cccc(C(F)(F)F)c2)C(C(=O)OC)=C(C)N1CC,nt,-4%,nt,?,10µM*
CCN(CC)c1ccc(/C=N/NC(=O)c2ccc([N+](=O)[O-])cc2)cc1,nt,10%,nt,60,-28%
CCc1ccccc1N1CC(c2nc3ccccc3n2CCOc2ccc(Cl)c(C)c2)CC1=O (stereo not given),?,28µM*,?,-62*,nt
Cc1cccc(C2C3=C(Nc4[nH]n(-c5ccccc5)c(=O)c42)c2ccccc2C3=O)c1 (stereo not given),5%,-20%,5%,-88*,-7%
CC(=O)Nc1ccc(S(=O)(=O)NCc2ccc3c(c2)CCN3C(C)=O)cc1,2%[46.1 µM],-13%,nt,?,nt
CC(=O)CCc1oc2c([N+](=O)[O-])cccc2c1-c1ccc(C)o1,nt,-26%,nt,31,13µM*
CC(C)(C)c1ccc(-n2ncc3c2CCCC3NC(=O)c2cnccn2)cc1 (stereo not given),?,-14%,?,-63*,4.5µM*
Cc1c(Cc2ccccc2)c(=O)oc2cc(OCC(=O)NCc3ccccn3)ccc12,1%[46.1 µM],-29%,13%[46.1 µM],-63*,?
O=C(CSc1nccn1C1CCCC1)Nc1ccc(C(F)(F)F)cc1,?,-24%,nt,-63*,nt
CCCCN(c1ccccc1)S(=O)(=O)c1ccc2c(c1)CC(C)N2C(=O)C1CC1 (stereo not given),?,-14%,nt,-21,nt
CCCCCCCCOc1ccc(C(=O)O)cc1,nt,6%,nt,18,6.3µM*
CC1(C)CC(=O)C(C=NCCN2CCN(CC(=O)Nc3ccc(Cl)cc3)CC2)=C(O)C1,-5%,-13%,-12%,-8,13µM*
COc1ccccc1CNC(=O)c1cnn(-c2nccc(-c3cccs3)n2)c1C,nt,49%,nt,nt,nt
CN1CCN(c2nc3c(S(=O)(=O)c4ccc(Br)cc4)nnn3c3ccsc23)CC1,-8%[46.1 µM],24%,nt,63,nt
CCCC1(C)C(C#N)(C#N)C1(C#N)C#N,4.1µM*,nt,16µM*,nt,nt
Cc1cc(C(=O)CSc2nncs2)c(C)n1-c1ccc2c(c1)OCO2,8%,nt,16%,-69*,?
C=C1C(=O)C=C[C@]2(C)C[C@@H]3OC(=O)[C@](C)(O)[C@H]3C[C@@H]12,nt,28µM*,nt,-98*,?
Fc1ccc(Nc2nc3ccccc3c3nncn23)c(Cl)c1,0%[46.1 µM],-10%,-15%[46.1 µM],-13,nt
